Results on 61 compounds are retold here after ChEMBL document CHEMBL4513216, “Probing the Open Global Health Chemical Diversity Library for Multistage-Active Starting Points for Next-Generation Antimalarials” (ACS Infect Dis, 2020).

Structures are written as SMILES. Among all 69,000 compounds or so, about 8,600 (12%) showed an effect of 50% or more. The full list was thinned out, with strong results kept by preference.

The experiment relates to Plasmodium berghei. The experiment can be described thus: Screen against P. berghei liver stage (PbLuc), transformed with Luciferase, at 10uM. The class given is functional, HepG2. Particulars: tested at 10 uM.
Take `Cc1cccc(CN2C[C@@H]3CCCO[C@@H]3[C@H](Nc3ccccn3)C2)n1`: the INHIBITION came to 25.3%.
With `CCn1nc(C)c2nc(C(C)C)nc(NCC(C)O)c21` (stereo unspecified) the figure was -3.11%; with `CCCC(O)CN1CCC(=O)N(CCOC)Cc2cc3c(cc21)OCO3` (stereo unspecified), 22.2%; with `Cc1cnc(CN(C)C2CCCN(c3cccnn3)C2)cn1` (stereo unspecified), 3.19%.
For the compound `Cc1ccc(C(=O)N2CCC(Oc3ccc(C)c(C)c3)CC2)c(=O)[nH]1`, the INHIBITION is 69.65%.
With `C/C=C(\C)CN1C[C@H](NC(=O)CCOC)[C@@H](c2ccc(C)o2)C1` the figure was 63.5%; with `COc1cccc(C2SCC(=O)Nc3n[nH]cc32)c1OC(C)C` (stereo unspecified), 40%.
With `Cc1cc(NC(=O)C(c2cccc(F)c2)N2CCOCC2)ccn1` (stereo unspecified) the figure was 41.1%.
As to `CCN(CC)CCNc1ncc(-c2cc(C)no2)c(-c2ccoc2C)n1`, the INHIBITION was found to be 33.5%.
With `CN(C)S(=O)(=O)N1C[C@H]2CCC[C@@]2(COCC2CCOCC2)C1` the figure was 40.8%.
For `Cc1cc(C)n2c(CCCNS(=O)(=O)c3ccccc3)nnc2n1`, the INHIBITION amounted to 34.6%.
With `N#Cc1cc2c(nc1O)CCCCC2` the figure was 23.4%; with `Cc1ccc(-c2ncc(C(=O)NCCNC(=O)C3CC3)s2)c(C)c1`, -91.8%.
Turning to `COCCCN(Cc1ccccn1)S(=O)(=O)N(C)C`, the INHIBITION is 32.8%.
As to `O=C(N[C@@H]1C[C@@H]2CC[C@H]1C2)C1(Oc2ccc(Cl)cc2)CCNCC1`, the INHIBITION is 9.72%.
With `COc1ccc(NC(=O)NCc2cccc(N(C)C)n2)c(Cl)c1`, the INHIBITION is given as 7.49%.
With `COc1ccc(F)cc1CN1CCC(O)(CN2CCCCC2)C1` (stereo unspecified), the INHIBITION amounted to 16.1%.
Turning to `N#Cc1ccc2c(c1)CN(C(=O)C1CC=CC1)C2c1cnco1` (stereo unspecified), the INHIBITION worked out at 34.9%.
Take `CCN(CC)C(=O)[C@@H]1C[C@H](n2cc(-c3ccccn3)nn2)CN1`: the INHIBITION came out at 34%.
`CN(Cc1ccco1)Cc1cncc2c1CCN(S(C)(=O)=O)C2`: the INHIBITION was 40.1%.
Take `O=C1NCc2ccccc2CC12CCN(Cc1ccccc1Cl)CC2`: the INHIBITION was 36.6%.
On to `Cc1ccc(S(=O)(=O)N2CCC(Oc3cccnn3)CC2)c(C)c1`, for which the INHIBITION is recorded as 49.7%.
As to `O=C([C@@H]1COC[C@H]2CN(C3CCCC3)C[C@H]21)N1CCCO1`, the INHIBITION is 35.4%.
For `O=C(NCc1ccccn1)C1=NN(c2ccccc2)C(=O)CN1` the value was -170%; for `CCN(CCNC(=O)c1ccccc1Br)C1CC1`, -2.42%; for `COCC(=O)N1CCC2(CC1)CNc1ccc(F)cc12`, 5.63%.
As to `Cc1ccsc1CN1CC[C@H]2O[C@H](C(=O)N3CCCO3)CC[C@H]21`, the INHIBITION is given as -18.4%.
For `COC(=O)C1=C(C)N=C2SCC(=O)N2C1c1cn(C)nc1C` (stereo unspecified), the INHIBITION is 12.6%.
On to `Cc1cccc2c1ccn2CC(=O)NC[C@@H]1CCCN2CCCC[C@H]12`, for which the INHIBITION was 51.9%.
Consider `Cn1nccc1-c1ccc2nc(C3CCN(CC4CC4)CC3)nn2c1`, for which the INHIBITION is listed as 38.2%.
On to `CSC(C)CCN1CCC(n2cc(C3CCCCC3)nn2)CC1` (stereo unspecified), for which the INHIBITION was 67.7%.
`CCC(=O)N(CC)C(c1cccnc1)c1ccc2c(c1)CCO2` (stereo unspecified): the INHIBITION worked out at 37.9%.
As for `CCNc1cc2c(nn1)CCN(C(=O)C(C)c1c(C)noc1C)C2` (stereo unspecified), the INHIBITION was 31.9%.
With `COc1cc(Oc2ncccc2C(F)(F)F)ccc1CN1CCCC1`, the INHIBITION came to 88.4%.
With `O=C(C1=CCCC1)N1C[C@@H]2COC[C@]2(COc2ncccc2F)C1`, the INHIBITION is 16.8%.
Consider `CC(=O)N1CCO[C@@H]2CN(S(=O)(=O)C3CC3)C[C@@H]2C1`, for which the INHIBITION was determined as 50.3%.
Turning to `O=S(=O)(c1ccccc1N1CC(n2cccn2)C1)C(F)(F)F`, the INHIBITION worked out at 43.5%.
For `CC(C)S(=O)(=O)N1CCN(C(=O)c2cnn(C)c2Cl)CC1`, the INHIBITION is 19.845%.
For the compound `O=C(NCCC1=CCCCC1)c1cc(-c2ccc(O)cc2)n[nH]1`, the INHIBITION came out at 52.6%.
Take `N#Cc1ccc(NCCNc2ccc(C(F)(F)F)cn2)nc1`: the INHIBITION is reported as 78.4%.
Regarding `O=C(NCC1CC1)[C@@H]1CC[C@@H]2[C@@H](CCN2Cc2ccc(F)c(F)c2)O1`, the INHIBITION stood at 32.2%.
As for `O=C1O[C@@H]2CN(C3CCOCC3)C[C@@H]2N1CCCc1ccc(F)cc1`, the INHIBITION is reported as 33%.
In the case of `CCN(CCNC(=O)c1ccccc1OCCOC)C1CC1`, the INHIBITION was 58.8%.
Regarding `Cc1ccccc1NS(=O)(=O)c1ccc(C(=O)O)cc1F`, the INHIBITION was 10.5%.
With `O=C(N1CCOCC1)[C@@]12CCO[C@@H]1CCN(C1CCCCC1)C2`, the INHIBITION was 0.542%.
On to `Cc1ccc(CN2CCC(c3cnccn3)CC2)s1`, for which the INHIBITION worked out at 18.9535%.
For `CN(C)C(=O)[C@H]1C[C@H]2CN(C(=O)NCC3CCCCC3)C[C@@H]1O2` the value was -36%; for `CCC1=N[C@@]2(CC[C@@H]3CN(Cc4ccccc4C)C[C@@H]32)C(=O)N1C`, 46.6%; for `CC(=O)N1N=C(c2cccs2)OC1C(=O)Nc1ccc(C(C)C)cc1` (stereo unspecified), 6.55%.
On to `O=C1NC2(CCCCC2)c2nnnn2-c2ccc(Br)cc21`, for which the INHIBITION is 42.4%.
On to `Cc1cc(S(=O)(=O)NCC[S+](C)[O-])c(F)cc1F` (stereo unspecified), for which the INHIBITION was 37.6%.
For the compound `CCOCCN1CCN(c2ccc(CN(C)C)cn2)CC1`, the INHIBITION was 7.24%.
With `CS(=O)(=O)NCc1nnc2n1CCN(Cc1nccs1)C2`, the INHIBITION was 18.3%.
For the compound `Cc1cc(C(=O)N2CCCC3(COCCN(CCN(C)C)C3)C2)no1` (stereo unspecified), the INHIBITION amounted to 56.1%.
Consider `CN(C)S(=O)(=O)N1CC[C@]2(C[C@@H](OCC3CC3)CO2)C1`, for which the INHIBITION was found to be 57.1%.
For `CC(CNC(=O)N1CCS(=O)(=O)CC1)Cc1cccs1` (stereo unspecified) the value was 16.1%.
For `CCOCCC(=O)Nc1cccc(Cl)c1C(N)=O`, the INHIBITION stood at -39.2%.
For `CC(C)O[C@H]1CN(C(=O)CCN2CCCCO2)C[C@@H]1O` the value was 57.6%.
Consider `COCCN1CCCCC12CC(=O)N(c1cccc(C#N)c1)C2` (stereo unspecified), for which the INHIBITION is reported as 61.1%.
As for `C[C@@H]1C[C@H](C(F)(F)F)n2nc(C3CCN(C(=O)C(C)(C)C)CC3)cc2N1`, the INHIBITION amounted to 8.72%.
In the case of `Cc1ccc(C(=O)N2CCN3C[C@H](Oc4cccnc4)C[C@H]3C2)cn1`, the INHIBITION was determined as 39.3%.
